# Screening results deposited in PubChem BioAssay by several laboratories.
# A selection: hits, their analogues and other compounds. The true share with any hit is near 2.5%.
# G6PDH CS = inhibits Leuconostoc G6PDH, flagging false hits in G6PDH-based assays. AID 1020. inhibition, % at 5 µM. Purified L. mesenteroides G6PDH, diaphorase/resazurin coupled fluorescence, 45 min. actives 0.12% (n = 200,000); in the data active = inhibition above about 50%
# HDAC3 inhib = inhibitors of human histone deacetylase 3. actives 0.15% (n = 320,000). AID 2718. recombinant HDAC3, fluorogenic peptide/trypsin coupled, fluorescence. O15379. inhibition, % at 8.3 µM; in the data active = inhibition above about 26%, passing the limit was not always enough; inconclusive = no clear call, values can overlap the other calls
# Target sequence (O15379 whole entry, looked up): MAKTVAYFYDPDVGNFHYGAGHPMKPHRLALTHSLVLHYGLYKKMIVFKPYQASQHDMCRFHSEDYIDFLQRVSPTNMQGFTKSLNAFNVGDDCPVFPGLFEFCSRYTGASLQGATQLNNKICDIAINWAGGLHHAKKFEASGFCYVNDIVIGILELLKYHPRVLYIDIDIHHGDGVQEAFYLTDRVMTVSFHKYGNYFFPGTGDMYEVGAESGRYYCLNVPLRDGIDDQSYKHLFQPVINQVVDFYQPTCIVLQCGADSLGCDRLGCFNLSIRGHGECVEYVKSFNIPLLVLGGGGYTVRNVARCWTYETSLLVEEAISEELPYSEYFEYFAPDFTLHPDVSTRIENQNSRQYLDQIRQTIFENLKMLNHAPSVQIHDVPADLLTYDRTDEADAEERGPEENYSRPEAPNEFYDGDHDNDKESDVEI
# p97 ATPase inh = blocks human p97 ATPase activity; P55072; recombinant p97 ATPase, Kinase-Glo ATP luminescence, 3 h; inhibition, % at 8 µM; actives 0.42% (n = 220,000); AID 1481; in the data active = inhibition above about 15%;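 note: 0% = DMSO vehicle and 100% = wells lacking enzyme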
# M18AAP inhibitor = blocks P. falciparum M18 aspartyl aminopeptidase. recombinant PfM18AAP, H-Glu-NHMec fluorogenic cleavage. actives 1.2% (n = 290,000). inhibition, % at 7.35 µM;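 active = inhibition above the campaign mean inhibition over all tested compounds plus 3 SD, cut at about 28% in these data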;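 note: 0% = plate median of test compound wells and 100% = 2 mM ZnCl2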
# PHOSPHO1 block = blocks human PHOSPHO1 phosphatase activity. Q8TCT1. recombinant PHOSPHO1, absorbance phosphatase assay. inhibition, % at 13.3 µM. actives 1.1% (n = 290,000). AID 1565; in the data active = inhibition above about 60%
# SUMO HTRF inh = SUMOylation inhibition. P63279. HTRF SUMOylation assay, SAE1/SAE2 + UBC9, in vitro. inhibition, % at 35 µM. actives 0.36% (n = 290,000); in the data active = inhibition above about 50%, passing the limit was not always enough; inconclusive = no clear call, values can overlap the other calls
# Target sequence (P63279 whole entry, looked up): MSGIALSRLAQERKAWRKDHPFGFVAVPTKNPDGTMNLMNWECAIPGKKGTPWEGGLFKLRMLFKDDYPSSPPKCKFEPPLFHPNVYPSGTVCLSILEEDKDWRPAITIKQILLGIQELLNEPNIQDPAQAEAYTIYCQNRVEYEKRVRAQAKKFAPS
# An asterisk follows results filed as active; ? = inconclusive; nt = no result given.
SMILES,G6PDH CS,HDAC3 inhib,p97 ATPase inh,M18AAP inhibitor,PHOSPHO1 block,SUMO HTRF inh
Oc1ccc(CNc2ccccc2F)c2cccnc12,20,-7,2,2,97*,-29
CC1=C(C(=O)Nc2cccnc2)C(c2cccnc2)n2nc(-c3cccs3)nc2N1 (configuration not stated),3,0,6,7,62*,4
CC(C)c1ccc(S(=O)(=O)/N=C2\C=C(NS(=O)(=O)c3ccccc3)C(=O)c3ccccc32)cc1,nt,-4,nt,4,55,33
CCOC(=O)C1CSc2[nH]c(=O)sc2C1c1ccccc1 (configuration not stated),0,3,-5,-17,93*,3
CCCC(=O)n1nc(-c2ccccc2)nc1SC,3,32*,1,6,-4,1
O=C(CCN1CCOCC1)NNC(=S)NC(=O)c1ccc(Br)cc1,-10,2,2,30*,24,-14
O=C(O)C1CCC(CNS(=O)(=O)c2ccccc2)CC1 (configuration not stated),nt,2,nt,2,24,-1
CCCC(=O)Nc1nc(C)c(-c2csc(Nc3ccc(Cl)cc3)n2)s1,7,-4,-1,-1,20,13
S=c1[nH]ncn1/N=C/c1cccs1,nt,nt,4,22,-10,-9
CCCNC(=O)c1ccc2c(=O)c(O)c(-c3ccsc3)[nH]c2c1,nt,2,nt,nt,26,53*
COc1ccc(-c2nn3c(C4CCCCC4)nnc3s2)cc1OC,3,-2,0,21,83*,12
CCc1ccc(NS(=O)(=O)c2c(C(=O)N3CCOCC3)c(C)n(C)c2C)cc1,nt,-3,nt,0,27,-8
CCN(CC)S(=O)(=O)c1ccc2c(c1)c(=O)c(C(=O)NCCc1ccccc1)cn2C,nt,-3,nt,-3,16,6
COc1ccc(Nc2ccc(OC)cc2)cc1,nt,13,15*,20,16,56*
Cc1ccc(CNC(=O)CN(c2ccc(C)cc2)S(=O)(=O)c2c(C)nn(C)c2C)cc1,nt,-1,nt,-1,15,-16
S=c1[nH]nc(-c2ccncc2)n1/N=C/C=C/c1ccco1,8,5,12,31*,51,91*
CCOc1cc(C(=O)CSc2nnc(CNc3ccc(Cl)cc3)o2)ccc1NC(=O)CC,-3,-5,2,2,84*,42
Oc1ccc(/C=N/Nc2ncnc3c2ncn3Cc2ccccc2)cc1O,17,8,4,39*,0,-28
COc1ccccc1Nc1ccc(C(=O)NCc2cccs2)cn1,10,2,3,0,41,8
CCCOC(=O)c1ccc(OC(=O)c2ccco2)cc1,0,33*,4,4,-3,-4
O=[N+]([O-])c1cc(-c2ccc(C(=S)N3CCOCC3)o2)ccc1Cl,25,6,-2,18,61*,25
S=c1[nH]c(-c2ccccc2)cn1/N=C/c1ccc(Br)cc1,-6,1,0,19,-62,18
CCCn1nnnc1SCC(=O)c1ccc2c(c1)OCCO2,-16,50*,0,-7,35,1
Cc1onc(-c2ccccc2Cl)c1C(=O)Nc1ccc(-c2nnc3n2CCCCC3)cc1,-2,-2,-3,0,45,10
CCOC(=O)c1sc2nc(C)n(N)c(=O)c2c1C,2,5,1,-6,63*,-1
SMILES,G6PDH CS,HDAC3 inhib,p97 ATPase inh,M18AAP inhibitor,PHOSPHO1 block,SUMO HTRF inh
COc1cc2c(cc1NC(=S)NC(=O)/C=C/c1ccco1)oc1ccccc12,3,3,2,-5,-3,52*
O=C(Nc1nnc(-c2ccccc2SCc2ccccc2)s1)Nc1ccccc1F,-2,-11,-8,-11,-1,70*
O=C(c1nnsc1S(=O)c1ccc(Cl)cc1)N1CCOCC1 (configuration not stated),2,nt,5,-152,28,8
Cn1cc(-c2ccccc2C(=O)O)c(=O)c2cc(Cl)ccc21,nt,-4,nt,-11,6,15
Sc1oc(-c2ccccc2)cc1C=Nc1ccccc1,9,5,4,1,91*,32
O=C(O)COc1ccccc1C(Nc1cccnc1)c1cc(Cl)c2cccnc2c1O (configuration not stated),23,nt,6,9,84*,77*
O=C1OCCC1Sc1nc2cc(Cl)ccc2n1Cc1ccccc1 (configuration not stated),0,1,0,6,89*,24
COC(=O)c1ccc(Oc2c(C)oc3c(CN4CCN(C)CC4)c(O)ccc3c2=O)cc1,12,-108,-7,3,10,38
Cn1c2ccccc2c2cc(/C=N/NC(=O)c3cc(O)ccc3O)ccc21,nt,-5,nt,24,0,58*
O=C(NNC(=S)Nc1ccccc1)c1ccncc1,-1,5,1,7,-87,13
COc1ccc2nc3cccc(OC)c3nc2c1,51*,1,4,2,34,61
Cc1ccc(OCC(=O)Nc2ccc(N(C)C)cc2)cc1,1,-2,3,8,81*,16
Cc1nn(-c2nc3ccccc3n2Cc2ccccc2)c2c1C(=O)CC(C)(C)C2,3,5,1,7,-60,19
CN(Cc1nc(Cc2cccc(F)c2)no1)CC1CCOCC1,13,-3,-5,-5,28,10
Oc1ccc(Br)cc1C=Nc1ccc(Cl)cc1,6,-1,5,0,-24,7
CCOc1ccc(-c2nnc(SCC(=O)Nc3ccc4c(c3)c3ccccc3n4CC)n2N)cc1,3,1,-4,-11,79*,48
COC(=O)c1[nH]c2ccccc2c1NC(=O)CN1CCCCCC1,-3,-1,2,2,65*,-4
Cc1noc(NS(=O)(=O)c2ccc(NC(=O)NC(C)(C(F)(F)F)C(F)(F)F)cc2)c1C,nt,-4,nt,0,33,2
BrC(/C=N/Nc1nc(N2CCOCC2)nc(N2CCOCC2)n1)=C/c1ccccc1,10,12,2,21,-5,16
CCc1ccc2c(c1)C(NC(C)=O)C(=O)N2CCN1CCOCC1 (configuration not stated),nt,-1,nt,24,23,60*
CCN(CC(=O)Nc1ccc(NC(C)=O)cc1)C(=O)CCCc1nc2ccccc2s1,nt,-3,nt,nt,nt,nt
CCOc1cccc(-c2c(C(=O)N/N=C/c3ccoc3)nnn2-c2nonc2N)c1,nt,1,nt,8,59,0
CCn1c(C)cc(/C=C2/SC(=S)NC2=O)c1C,-27,17,6,11,6,-11
O=C(CSc1nc2ccccc2nc1SCC(=O)N1CCCCC1)N1CCCCC1,6,-1,0,0,71*,-25
